The values that follow come from PubChem BioAssay (NCATS).

Results filed as inconclusive are left out. Active and inactive are the calls of the source. The call rests on the fitted dose curve; in most records, active means well fitted curve in the direction sought with a large enough effect; inconclusive means small, poorly fitted or top-dose-only effect, or another doubt; inactive means no such curve, though single readings can be large or run the other way.
Potency means the concentration at half of the fitted maximal effect.

A short description of the experiment: qHTS for Inhibitors of the vitamin D receptor (VDR): Hit Validation using a Texas Red Assay (AID 602201). The settings on record: VDR coregulator binding, Texas Red fluorescence polarization, agonist-bound VDR ligand-binding domain; series mostly up to 57.1 µM. A digest of the protocol:
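After a 2-hour room-temperature incubation, polarization of Texas-Red emission was read (Ex 595 nm/Em 615 nm). Final mix contained 7 nM Texas Red, 1.5 uM VDR-LBD and LG19078.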
In the case of `Cc1ccc(C=Nc2ccc(N(C)C)cc2)o1`, the Potency is 20 µM (active).
The figure for `Nc1c(C(=O)N2CCCCC2)sc(=S)n1-c1ccccc1` is 35.5 µM (active).
The entry for `CCN(CC)S(=O)(=O)c1cc(NC(=O)c2ccc3c(c2)NC(=O)C(C)S3)ccc1C` (centres undefined) is “inactive”.
The figure for `O=S1OC(c2ccccc2)c2cc(Cl)ccc21` (centres undefined) is 7.08 µM (active); for `CCOc1cc(/C=C\c2[nH]c(=O)[nH]c(=O)c2[N+](=O)[O-])ccc1OC(C)CC` (centres undefined) it is “inactive”; for `CCOc1ccc(/C=C/C(=O)c2c(O)cc(C)oc2=O)cc1` it is 25.1 µM (active).
On to `O=C(Nc1ccccc1)c1nc(S(=O)(=O)Cc2ccccc2F)ncc1Cl`, for which the Potency is 2.82 µM (active).
The entry for `COc1cccc(/C=C/c2[nH]c(=O)[nH]c(=O)c2[N+](=O)[O-])c1O` is “inactive”.
The figure for `COc1ccc(C)cc1N1C(=N)/C(=C2/Nc3ccccc3S2)C(c2ccccc2)C1=O` (centres undefined) is 10 µM (active); for `O=c1[nH]c(/C=C/c2ccc(Cl)cc2Cl)c([N+](=O)[O-])c(=O)[nH]1` it is “inactive”.
The entry for `COc1ccc(/C=C2/C(=O)N(c3ccccc3)N=C2C)cc1Br` is “inactive”.
Consider `COC(=O)c1cc(=O)n(Cc2ccco2)c(=Nc2ccc(F)c(Cl)c2)s1`, for which the Potency is 10 µM (active).
To `O=C1C=C(c2ccccc2)C(=O)N1Nc1ccccc1` belongs 3.55 µM (active); to `O=S(=O)(/N=C(\Sc1ccc(Cl)cc1)c1ccccc1)c1ccccc1`, 35.5 µM (active).
As to `CC(NC(=O)c1sc2cc([N+](=O)[O-])ccc2c1Cl)C(C)(C)C` (centres undefined), the Potency is 3.55 µM (active).
The figure for `c1ccc(CCc2nn3c(Cn4cnc5ccccc54)nnc3s2)cc1` is 28.2 µM (active).
To `CCCOc1ccc(/C=C2/C(=O)ON=C2C)cc1OCC` belongs 15.8 µM (active); to `O=C(CCS(=O)(=O)c1nc(-c2cccs2)cc(C(F)(F)F)n1)Nc1cc(Br)ccc1O`, 5.62 µM (active).
The entry for `Cc1nc2c3cc(F)ccc3n(Cc3ccccc3)c2s1` is “inactive”; for `COc1cc(/C=C/C(=O)c2ccc(F)cc2)cc(OC)c1OC` it is “inactive”.
`CS(=O)(=O)c1ccc(C(=O)OCc2nnc(-c3ccc(Cl)cc3)o2)cc1[N+](=O)[O-]`: the Potency is 8.91 µM (active).
To `O=C(/C(=C/c1ccncc1)n1ccnc1)c1ccc(Cl)cc1Cl` belongs 14.1 µM (active); to `CC(=O)C1=C(c2ccc(Br)cc2)C(=O)c2ccccc2C1=O`, 3.55 µM (active).
The figure for `O=[N+]([O-])c1c(Nc2ccc(O)cc2)cc(Cl)c2nonc12` is 3.16 µM (active); for `CSc1nnc(NC(=O)c2nc(S(=O)(=O)Cc3ccccc3)ncc2Cl)s1` it is 28.2 µM (active).
The entry for `CCOC(=O)c1ccc(S(=O)(=O)Nc2cc(S(=O)(=O)N3CCOCC3)ccc2O)cc1` is “inactive”; for `Cc1ccc(S(=O)(=O)CCC(=O)c2cccc([N+](=O)[O-])c2)cc1` it is 3.55 µM (active); for `O=C(/C=C/c1cccc([N+](=O)[O-])c1)c1cccs1` it is 14.1 µM (active).
`FC(F)(F)c1cccc(Sc2nc(-c3ccccc3)nnc2C(F)(F)F)c1`: the Potency result is “inactive”.
The figure for `O=C(/C=C/c1ccc([N+](=O)[O-])cc1)c1cccs1` is 25.1 µM (active); for `[O-]/[N+](=C\c1ccccc1)c1ccc(Br)cc1` it is “inactive”.
On to `COc1cc(/C=C/C(=O)c2cccc([N+](=O)[O-])c2)cc(OC)c1OC`, for which the Potency is 4.47 µM (active).
To `O=C(/C=C/c1ccc(Cl)cc1)c1ccc([N+](=O)[O-])o1` belongs 2.82 µM (active); to `CN1CCN(C(c2ccc(Br)cc2)c2cc(Cl)c3cccnc3c2O)CC1` (centres undefined), 28.2 µM (active).
In the case of `COc1ccc(C(=O)c2coc3c2C(=O)C(=O)c2ccccc2-3)cc1`, the Potency is 5.62 µM (active).
Turning to `COC(=O)/C=c1/sc2nc3ccccc3n2c1=O`, the Potency was 8.91 µM (active).
The figure for `COC(=O)c1ccccc1NC(=O)c1nc(S(=O)(=O)Cc2ccccc2)ncc1Cl` is 3.16 µM (active).
The figure for `NC(=O)COc1ccc(/C=C2\C(=O)ON=C2c2ccccc2)cc1` is 25.1 µM (active); for `CS(=O)(=O)c1ccc(S(=O)CC(=O)Oc2ccc(Cl)cc2)c([N+](=O)[O-])c1` (centres undefined) it is 2.51 µM (active).
